An excerpt weighted towards active compounds, which were near 6.1% of everything screened.
D3 antag: qHTS of D3 Dopamine Receptor Antagonist: qHTS; D(3) dopamine receptor (Homo sapiens), P35462; hit rate 2.5% among 360,000; D3R cells, DiscoveRx beta-arrestin luminescence, antagonist mode; hits give low values; max response, negative = inhibition, %; in the data active means max response below about -50%; inconclusive means no clear call, values can overlap the other calls; further: on the % scale 0 is the no-effect control and ±100 the full control effect
Target sequence (P35462 whole entry, looked up): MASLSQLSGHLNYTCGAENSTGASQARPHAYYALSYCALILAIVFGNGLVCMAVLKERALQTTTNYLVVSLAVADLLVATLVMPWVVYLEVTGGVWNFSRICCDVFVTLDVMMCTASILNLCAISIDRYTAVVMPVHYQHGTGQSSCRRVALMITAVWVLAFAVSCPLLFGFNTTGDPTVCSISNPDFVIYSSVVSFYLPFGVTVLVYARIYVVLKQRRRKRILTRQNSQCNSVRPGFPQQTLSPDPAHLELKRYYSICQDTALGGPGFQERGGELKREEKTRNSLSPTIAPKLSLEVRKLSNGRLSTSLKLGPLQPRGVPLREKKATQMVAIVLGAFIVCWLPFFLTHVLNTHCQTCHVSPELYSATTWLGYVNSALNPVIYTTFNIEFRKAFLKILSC
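Cells plated overnight at 1500 cells/well, then exposed to library compounds with dopamine controls for 90 minutes at 37 degrees C. DiscoveRx reagent added for 30–60 minutes at room temperature; luminescence read, quantitative HTS format.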
D1 potentiator: Potentiators of Human D1 Dopamine Receptor: qHTS. D(1A) dopamine receptor (Homo sapiens), P21728. HEK293 TREx D1 cells, calcium flux, dopamine EC20 potentiation. potentiation, % at 10 µM. hit rate 0.036% among 360,000; in the data active means potentiation above about 30%; further: 0% is about no effect
D1 agonist: Allosteric Agonists of the Human D1 Dopamine Receptor: qHTS; activation, % at 2 µM; hit rate 1% among 360,000; HEK293 T-REx D1 cells, calcium flux, agonist mode; in the data active means activation above about 30%; further: 0% is about no effect
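Inducible HEK293 T-REx D1 cells, force-coupled to calcium signalling, were plated at 4000 cells/well with tetracycline and held overnight at 30 C. After no-wash calcium dye loading, compound-evoked calcium rise over 180 s flagged agonists.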
DRD3 agonist: qHTS of D3 Dopamine Receptor Agonist: qHTS. D3R DiscoveRx beta-arrestin cells, luminescence, 90 min. max activation, %. D(3) dopamine receptor (Homo sapiens), P35462. hit rate 0.58% among 410,000; in the data active means max activation above about 30%; further: 0% is about no effect
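Agonist mode: compounds and dopamine controls were applied to plated cells for 90 min at 37 degrees C after an overnight attachment at 1500 cells/well. Luminescent read-out followed 30 - 60 minutes at room temperature with DiscoveRx detection reagent.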
D1 antagonist: Antagonist of Human D 1 Dopamine Receptor: qHTS. AID 504652, 2011. hit rate 3.2% among 360,000. HEK293 TREx D1 cells, calcium flux, dopamine EC80; hits give low values. D(1A) dopamine receptor (Homo sapiens), P21728. activity change, negative = inhibition, % at 10 µM; in the data active means activity change below about -30%; further: on the % scale 0 is the no-effect control and ±100 the full control effect
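Using tetracycline-induced force-coupled D1 Hek293 cells and a calcium dye, signals were followed for 180 s after compound, then for 180 s after EC80 dopamine, to detect inhibitors.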
Starred values were filed as active, the others as inactive; ? = inconclusive; nt = not tested or not shown.

SMILES | D3 antag | D1 potentiator | D1 agonist | DRD3 agonist | D1 antagonist
C=C(Br)CN1[C@@H](Cc2ccccc2)[C@H](O)[C@@]23C=C[C@@H](C[C@@H]2S1(=O)=O)O3 | 27 | nt | nt | 8 | nt
COc1ccc(NC(=O)CCn2c(=O)c3cccn3c3cccnc32)c(OC)c1 | nt | 0 | 2 | 1 | 13
CC1CCCN(C(=O)CCNS(=O)(=O)c2ccc(Br)cc2)C1 (stereo not given) | 4 | -3 | 10 | -1 | -27
CCCCOC(=O)Cn1c(=O)n(CC(=O)OCCCC)c2ccccc21 | 4 | 3 | 1 | -13 | -8
CC(C)Nc1nc(Oc2cccc(Cl)c2Cl)cc(C(F)(F)F)n1 | 10 | -8 | 14 | -1 | -32*
O=C(CCc1ccccc1)NC(NC(=S)Nc1ccc(Br)cc1)C(Cl)(Cl)Cl (stereo not given) | -91* | 1 | 8 | -14 | -7
Cc1ccc(S(=O)(=O)N2CCOCC2)cc1C(=O)N1CCN(c2ccc(C(F)(F)F)cn2)CC1 | 1 | nt | nt | 3 | nt
CC1CN(C(=O)COC(=O)COc2ccc(C#N)cc2)CC(C)O1 (stereo not given) | -3 | -3 | -1 | 2 | -47*
CC[C@H](C)[C@H]1CNC(=S)N1CC1CCN(CC2CCC(C)CC2)CC1 (stereo not given in full) | -104* | nt | nt | -51 | nt
CN1CCN(c2ncc3c(n2)CCN(Cc2ccc(Br)s2)C3)CC1 | nt | -1 | 9 | -20 | -41*
COc1ccc(C(CNC(=O)c2cccc(NS(=O)(=O)c3ccc(Br)cc3)c2)N(C)C)cc1 (stereo not given) | -78* | -3 | 8 | -29 | 4
CCC(=O)N1c2ccccc2CC1C(=O)NCCc1ccccc1C (stereo not given) | nt | 1 | -2 | -21 | 7
COc1ccc2c(Cl)c(C(=O)N/N=C3\CCCC(=O)C3)sc2c1 | -4 | -3 | 44* | -3 | -18
O=C(c1ccccc1)c1ccc(N2CCNCC2)cc1 | nt | -16 | 7 | nt | -74*
O=S(=O)(NC1CC(NS(=O)(=O)OCC(Cl)(Cl)Cl)C2CCCCC12)OCC(Cl)(Cl)Cl (stereo not given) | ? | -6 | 10 | -18 | -12
COCCn1c(SCC(=O)c2ccc(F)cc2)nnc1C(C)C | 4 | 1 | 2 | 1 | -2
O=C(Nc1cccc(S(=O)(=O)N2CCCCC2)c1)C1=NN(c2ccccc2)C(=O)CC1 | -10 | nt | 8 | -6 | 1
CCOc1ccccc1NC(=O)CN1CCC(NC(=O)c2ccccc2C)CC1 | 2 | -4 | 2 | 7 | -8
CCc1ccc(-c2cc(C)no2)cc1S(=O)(=O)NCCCN1CCN(c2ccccc2)CC1 | -77* | -6 | 17 | 0 | -67*
O=C1NC(=O)C(c2ccccc2[N+](=O)[O-])=C1Nc1ccc(O)c(Cl)c1 | -28 | -10 | 1 | -26 | -38*
Cc1cc(NC(=O)CSc2nnc(NC(=O)C3CC(=O)N(c4ccccc4C)C3)s2)no1 (stereo not given) | 10 | 10 | 2 | -2 | 9
CC(=O)c1cc(F)c(N2CCN(C(=O)COc3ccc(F)cc3)CC2)cc1C | 348 | -7 | 7 | 4 | -33*
Cc1nnc(-c2ccccc2)c(=O)n1/N=C/c1c(O)ccc2ccccc12 | 0 | -5 | 113* | 8 | -24
COc1ccc(C(OCC(O)CNCCc2ccccc2)c2ccc(OC)cc2)cc1 (stereo not given) | -58* | -10 | 96* | -34 | -30*
CN(Cc1cccs1)C(=O)c1cc(S(=O)(=O)N2CCOCC2)ccc1N1CCCC1 | -8 | 2 | 0 | 10 | -31*
SMILES | D3 antag | D1 potentiator | D1 agonist | DRD3 agonist | D1 antagonist
Cc1cn2c(=O)c(S(=O)(=O)Nc3ccc(N4CCOCC4)cc3)c(C)nc2s1 | nt | -5 | 5 | -17 | -4
O=C(Nc1ccc(C(F)(F)F)cc1)c1ccccc1Br | 2 | -7 | 4 | 4 | -38*
COc1ccc(-c2ccccc2)cc1NC(=O)[C@@H]1O[C@H](CO)[C@@H](O)[C@H]1O | -5 | nt | nt | -1 | nt
COc1ccc(NC(=O)c2cnc(SC)nc2C)c(OC)c1 | -10 | -5 | 1 | 17 | -9
Cc1ccc(S(=O)(=O)N2CCN(C(=O)CN3CCOCC3)C2C(C)C)cc1 (stereo not given) | -5 | -8 | 3 | -3 | -2
COc1ccc(S(=O)(=O)Cc2ccc(C(=O)NCCCN3CCc4ccccc4C3)o2)cc1 | -92* | nt | 3 | -16 | -19
CC(=O)N1CCc2cc(S(=O)(=O)CCC(=O)N3CCN(c4ccccn4)CC3)ccc21 | 3 | -8 | 0 | 0 | -6
CCC(C)C(=O)Nc1nc(C)c(-c2csc(Nc3cc(Cl)ccc3OC)n2)s1 (stereo not given) | 2 | -4 | 3 | 48* | 0
Cc1cccc(CNC(=O)CN2C(=O)CCCc3ccccc32)c1 | nt | -1 | -1 | -5 | 3
C=CCn1c(SCC(=O)Nc2cc(C)on2)nc2sc(CC)cc2c1=O | -14 | -3 | -3 | 7 | -42*
COc1ccccc1NC(=S)N(CCN1CCOCC1)Cc1ccccc1F | 4 | -2 | 2 | 1 | 4
CCn1cc(C(=O)NC(C)C)c(=O)c2cc(F)c(N3CCN(C(=O)c4ccco4)CC3)cc21 | 5 | -3 | 5 | -5 | -31*
CC(=O)c1ccc(OCc2cn(CC(=O)c3ccc(O)cc3)nn2)cc1 | -13 | nt | nt | -9 | nt
CNC(=O)NC(=O)C(NC1CCCc2ccccc21)c1ccccc1 (stereo not given) | 3 | 11 | -1 | 0 | -33*
COc1ccc(NC(=O)c2oc3ccccc3c2NC(=O)c2ccco2)c(OC)c1 | 29 | 0 | 4 | 49* | -13
CN1CCC(OC(=O)COc2ccccc2)CC1 | -15 | -8 | 2 | -3 | 5
S=C(NCc1ccco1)N1CCN(c2ccccc2Cl)CC1 | 0 | -9 | 3 | -14 | -33*
CCO[C@@H]1OC(C(=O)N2CCOCC2)=C[C@H](c2ccccc2)[C@H]1CCCO | -65* | -2 | 0 | -1 | -6
O=C(CSc1n[nH]c(=O)n1C1CC1)Nc1ccccc1 | 1 | -5 | 1 | 3 | -7
O=C(O)CCCC(=O)Nc1ccc(Br)cc1 | 8 | -7 | 1 | 3 | -10
COc1ccc(C(=O)Cn2c(Cl)nc3c2c(=O)n(C)c(=O)n3C)cc1 | 0 | -8 | 3 | -8 | -15
CCN(CC)CCC(c1ccc(OC)cc1)c1c(O)cc(OC)cc1OC (stereo not given) | ? | -10 | 8 | -28 | -32*
CCN(CC)CCNC(=O)c1cc([N+](=O)[O-])c(N(C)C)cc1OC | -93* | -6 | 1 | -22 | -1
